# rat GALR2 ag = activates the rat galanin receptor 2 | O08726 | cell-based GALR2 agonist screen | activation, % at 10 µM | 0.5% of 16,000 active | AID 833; in the data active = activation above about 15%
# Target sequence (O08726 whole entry, looked up): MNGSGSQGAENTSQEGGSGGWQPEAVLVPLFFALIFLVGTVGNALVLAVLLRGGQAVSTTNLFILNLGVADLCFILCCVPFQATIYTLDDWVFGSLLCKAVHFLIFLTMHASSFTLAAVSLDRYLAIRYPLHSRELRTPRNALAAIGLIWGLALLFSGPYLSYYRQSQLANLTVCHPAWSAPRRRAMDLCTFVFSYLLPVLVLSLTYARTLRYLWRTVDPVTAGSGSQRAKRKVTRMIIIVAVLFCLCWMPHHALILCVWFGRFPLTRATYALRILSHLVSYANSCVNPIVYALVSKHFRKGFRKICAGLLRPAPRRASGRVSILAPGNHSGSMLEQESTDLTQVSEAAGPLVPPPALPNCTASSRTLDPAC
# OPRK1 antag MB = OPRK1 (human) antagonism, Maybridge screen. AID 652031. P41145. 0.4% of 16,000 active. OPRK1 cells, antagonist mode, fluorescence readout. inhibition, % at 9 µM; in the data active = inhibition above about 50%
# TLR4-MyD88 inh = inhibitors of human TLR4-MyD88 binding; Cell-based TLR4-MyD88 binding inhibition assay; inhibition, % at 10 µM; 0.06% of 16,000 active; AID 811; in the data active = inhibition above about 45%
# S1P1 ag = activates the human S1P1 receptor. P21453. AID 1044. activation, % at 4.5 µM. S1P1 agonist cell-based reporter assay. 1.5% of 16,000 active; in the data active = activation above about 80%
# Hits are given with their value; 0 = inactive. The list is not random: actives were taken first. Their share in the collection is about 2.1%.
SMILES,rat GALR2 ag,OPRK1 antag MB,TLR4-MyD88 inh,S1P1 ag
N#CC(C#N)=NNc1ccc(C(F)(F)F)cc1,0,0,0,115
C/C=C(\C)C(=O)Nc1ccc(Cl)cc1C(=O)c1ccccc1,0,0,0,0
c1cc2c(cc1C1NN=C3C4CCN(CC4)C31)OCO2 (configuration not stated),0,0,0,0
N#CC(C#N)=NNc1ccc(OC(F)(F)F)cc1,0,0,0,109

# Screens as filed in PubChem BioAssay.
